Assay results reported in PubChem BioAssay (NCATS).
Results filed as inconclusive are left out. Calls of active or inactive are those of the source. The call rests on the fitted dose curve; in most records, active means well fitted curve in the direction sought with a large enough effect; inconclusive means small, poorly fitted or top-dose-only effect, or another doubt; inactive means no such curve, though single readings can be large; an effect the other way counts as inactive or inconclusive.

Legend:
[1] = P-glycoprotein substrates identified in KB-3-1 adenocarcinoma cell line, qHTS therapeutic library screen (AID 1346986); further: nearly all actives have a fitted effect of over 60% in size
Procedure, shortened: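 Viability read by CellTiter-Glo after 72 h compound exposure in dose-response of KB-3-1 and KB-8-5-11 (P-gp-high) cells. Hits needed AC50 < 10 uM, >50% maximum response and curve class -1.1 to -2.4. Cherry-picks retested ± tariquidar, including pcDNA/MDR-19 HEK-293 pair.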

[2] = P-glycoprotein substrates identified in KB-8-5-11 adenocarcinoma cell line, qHTS therapeutic library screen (AID 1346987); further: nearly all actives have a fitted effect of over 65% in size; on activity change, negative = cytotoxicity: series mostly up to about 44 µM; on the % scale 0 is the no-effect control and ±100 the full control effect
Procedure, shortened: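 Compounds are pinned in dose-response onto KB-8-5-11 cells (500 cells/well, colchicine-free medium) and left 72 h at 37 degree C. CellTiter-Glo luminescence then yields AC50 values.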

[3] = system: Zika virus NS2B-NS3 protease (unlinked complex); assay: Primary screen GU Rhodamine qHTS for Zika virus inhibitors: Unlinked NS2B-NS3 protease assay (AID 1347159); further: on the % scale 0 is the no-effect control and ±100 the full control effect; nearly all actives have a fitted effect of over 60% in size
Procedure, shortened: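 In dose–response format, inhibition of unlinked protease (25 nM) was measured with 1.5 microM bis-peptide Rhodamine110 substrate. Aprotinin served as the intraplate control.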

[4] = system: Zika virus NS2B-NS3 protease (linked construct); assay: Primary screen NINDS Rhodamine qHTS for Zika virus inhibitors (AID 1347160); further: nearly all actives have a fitted effect of over 55% in size; on activity change, negative = inhibition: on the % scale 0 is the no-effect control and ±100 the full control effect
Procedure, shortened: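 Each compound, titrated, sat 15 min with 25 nM linked protease before 1.5 microM Rhodamine110 substrate went in. Fluorescence gain over the next 15 min, in pH 8.0 Tris with Tween 20, gave Hill-fitted curves.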

C=CCC1=C[C@]2(OC)[C@H](C)[C@@H](c3ccc(OC)c(OC)c3)O[C@]2(OC)CC1=O
inactive: Potency [1] | Potency [2] | Potency [3] | Potency [4]

CC(=O)c1ccc(O[C@@H]2OC[C@@H](O)[C@H](O)[C@H]2O[C@]2(CO)O[C@H](CO)[C@@H](O)[C@@H]2O)c(O)c1
inactive: Potency [1] | Potency [2] | Potency [3] | Potency [4]

CCC(C)C(=O)O[C@H]1C[C@](C)(O)[C@]23OC(C)(C)[C@H](C[C@H](OC(=O)c4ccccc4)[C@]2(COC(C)=O)[C@H]1OC(=O)C(C)CC)[C@H]3OC(C)=O (some centres not stated)
inactive: Potency [1] | Potency [2] | Potency [3] | Potency [4]

CCCCCOC(=O)Nc1nc(=O)n(C2O[C@H](C)[C@@H](O)[C@H]2O)cc1F (some centres not stated)
inactive: Potency [1] | Potency [2] | Potency [3] | Potency [4]

CCOC(=O)CSc1nc2c(sc3ccccc32)c(=O)n1CCCN1CCCC1
inactive: Potency [1] | Potency [2] | Potency [3] | Potency [4]

CC(=O)O[C@H]1[C@H](O[C@H]2CC[C@]34C[C@]35CC[C@]3(C)[C@@H]([C@@]6(C)CC[C@@H](C(C)(C)O)O6)[C@@H](O)C[C@@]3(C)[C@@H]5C[C@H](O[C@@H]3O[C@H](CO)[C@@H](O)[C@H](O)[C@H]3O)[C@H]4C2(C)C)OC[C@@H](OC(C)=O)[C@@H]1O
inactive: Potency [1] | Potency [2] | Potency [3] | Potency [4]

CC(=O)OC1C(C)C2C(OC3OC(CO)C(O)C(O)C3O)OC=C(C(=O)O)C2C1OC(=O)c1ccccc1 (configuration not stated)
inactive: Potency [1] | Potency [2] | Potency [3] | Potency [4]

CC1=CC(=O)[C@]2(O[C@@H]3O[C@@H](C)[C@H](O)[C@@H](O)[C@H]3O)C=CO[C@@H](O[C@@H]3O[C@H](CO)[C@@H](O)[C@H](O)[C@H]3O)[C@H]12
inactive: Potency [1] | Potency [2] | Potency [3] | Potency [4]

C=C1C2(C)CC3C4(C)C=CC(=O)OC(C)(C)C4CCC3(C)C1(C(=O)OC)C(=O)C(C)(O)C2=O (configuration not stated)
inactive: Potency [1] | Potency [2] | Potency [3] | Potency [4]

CC(=O)OC12CC(C)C(O)C1/C=C(/COC1OC(CO)C(O)C(O)C1O)CCC1C(/C=C(\C)C2=O)C1(C)C (configuration not stated)
inactive: Potency [1] | Potency [2] | Potency [3] | Potency [4]

CC1=CC[C@@]2(C)CC[C@@](O)(C(C)C)[C@@H]2[C@@H](O)C1
inactive: Potency [1] | Potency [2] | Potency [3] | Potency [4]

COC(=O)C(CC1CCCC1)c1ccc(S(C)(=O)=O)cc1 (configuration not stated)
inactive: Potency [1] | Potency [2] | Potency [3] | Potency [4]

CCCC/C=C\CCCCCc1cc(=O)c2ccccc2n1C
inactive: Potency [1] | Potency [2] | Potency [3] | Potency [4]

CC(=O)O[C@@H]1[C@H](O[C@@H]2O[C@H](CO)[C@@H](O)[C@H](O)[C@H]2O)[C@@H](O[C@@H]2O[C@@H](C)[C@H](O)[C@@H](O[C@@H]3O[C@H](CO)[C@@H](O)[C@H](O)[C@H]3O)[C@H]2O)[C@H](OC(=O)[C@]23CCC(C)(C)C[C@H]2C2=CCC4[C@@]5(C)C[C@H](O)[C@H](O[C@@H]6O[C@H](C(=O)O)[C@@H](O)[C@H](O)[C@H]6O)[C@@](C)(C(=O)O)C5CC[C@@]4(C)[C@]2(C)CC3)O[C@@H]1C (some centres not stated)
inactive: outcome [1] inactive [at 9.29 µM] | activity change, negative = cytotoxicity [2] 8.71% [at 9.29 µM] | activity change, negative = inhibition [3] 16.2% [at 19.1 µM] | Potency [4]

COC(=O)C1=COC(OC2OC(CO)C(O)C(O)C2O)C2C(C)C(OC(C)=O)C(OC(=O)c3ccccc3)C12 (configuration not stated)
inactive: Potency [1] | Potency [2] | Potency [3] | Potency [4]

CC1=C(CC/C(C)=C/C(=O)O)[C@@]2(C)CCCC(C)(C)C2CC1=O (some centres not stated)
inactive: Potency [1] | Potency [2] | Potency [4]

N#CN1CCC[C@@H](n2nc(-c3ccc(Oc4ccc(F)cc4F)cc3)c(C(N)=O)c2N)C1
inactive: Potency [1] | Potency [2] | Potency [3] | Potency [4]

Cc1ncc([N+](=O)[O-])n1C[C@H](O)CN1CCOCC1
inactive: Potency [1] | Potency [2] | Potency [4]

CC/C=C/C(O)C(O)C1=C(C)C(=O)C2(O1)C(=O)NC(OC)(C(=O)c1ccccc1)C2O (configuration not stated)
inactive: Potency [1] | Potency [2] | Potency [3] | Potency [4]

C[C@H](/C=C/[C@@]1(O)[C@H](C)CC(=O)CC1(C)C)O[C@@H]1O[C@H](CO[C@@H]2OC[C@@H](O)[C@H](O)[C@H]2O)[C@@H](O)[C@H](O)[C@H]1O
inactive: Potency [1] | Potency [2] | Potency [3] | Potency [4]

COc1cc(/C=C/C(=O)O[C@H]2[C@@H]3C=CO[C@@H](O[C@@H]4O[C@H](CO)[C@@H](O)[C@H](O)[C@H]4O)[C@@H]3[C@@]3(CO)O[C@@H]23)ccc1O
inactive: Potency [1] | Potency [2] | Potency [3] | Potency [4]
